# Compound activity: PubChem BioAssay, Sanford-Burnham Center for Chemical Genomics
# Most compounds without a hit are left out; they make up all but 28% or so of the library.
# CYP2C19 activ – activators of human cytochrome P450 2C19; AID 1025; 96,000 tested, under 10 active; activation factor at 5 µM; recombinant CYP2C19, luciferin-H EGE luminescence; hits give high values; 0 = fully inhibited enzyme, 1 = untreated enzyme; P33261;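 active = activation factor of at least 2 at 5 µM in the primary screen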
# CYP2C9 inhib – human CYP2C9 inhibition | P11712 | CYP2C9 Supersomes, luciferin-H conversion, luminescence | inhibition, % at 5 µM | 20% of 96,000 active;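 active = blocking of liver enzyme CYP2C9 beyond about 50% at 5 µM, limit read from the data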
# CD11b adhes enh – CD11b/CD18-fibrinogen binding enhancement | activation, % at 10 µM | P05107+P11215 | K562 CD11b/CD18 adhesion to fibrinogen, ATPlite luminescence | AID 1499 | 0.07% of 93,000 active;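 active = 10 µM primary screen giving 50% or more activity, confirmed by 40% or more on retest at that dose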
# CYP2C19 inh – human CYP2C19 inhibition | CYP2C19 Supersomes, luciferin-H EGE luminescence, 30 min | inhibition, % at 5 µM | 21% of 96,000 active | AID 778;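 active = CYP2C19 inhibition above a set limit at 5 µM in the primary screen, cut at about 50% in these data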
# CYP2C9 act – CYP2C9 (human) activation. AID 1024. recombinant CYP2C9, luciferin-H conversion, luminescence; hits give high values; factor 1 = untreated enzyme, 0 = blocked. 1.4% of 96,000 active. activation factor at 5 µM;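 active = activation factor of 2 or more for CYP2C9 at a 5 µM dose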
# Mac1 fbg inh – inhibitors of human CD11b/CD18 binding to fibrinogen; K562 CD11b/CD18 adhesion to fibrinogen, ATPlite luminescence; Mn2+ added to activate the integrin; inhibition, % at 10 µM; 0.54% of 93,000 active; AID 1497;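 active = primary inhibition of 50% or more at 10 µM, then 40% or more on retest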
# Hits are given with their value; 0 = inactive; - = not tested or not shown.
SMILES,CYP2C19 activ,CYP2C9 inhib,CD11b adhes enh,CYP2C19 inh,CYP2C9 act,Mac1 fbg inh
CCOC(=O)C1CCCCN1Cc1ccccc1C(F)(F)F (centres undefined),0,52.5,0,95.2,0,0
O=C(CCCOc1ccc(Cl)cc1)Nc1nncs1,0,68,0,68,0,0
Cc1c(N/C(=N/S(=O)(=O)c2ccccc2)c2ccc(Cl)cc2)c(=O)n(-c2ccccc2)n1C,-,-,0,-,-,0
CSc1ccccc1NC(=O)c1ccco1,0,0,0,0,0,0
COc1ccccc1OCc1ccc(C(=O)N2N=C(C(F)F)CC2(O)C(F)F)o1 (centres undefined),0,72.7,0,0,0,81.7
COc1ccc(NS(=O)(=O)c2cccc(C(=O)N/N=C(\C)c3ccc(-n4ccnc4)cc3)c2)cc1,0,99,0,93,0,0
c1ccc2c(c1)OCC(CNc1ncnc3sccc13)O2 (centres undefined),-,-,0,-,-,100
O=C(c1ccncc1)N1CCN(c2ccc(F)cc2)CC1,0,0,0,91,0,0
COC(=O)c1cccnc1N1CCN(c2ccccc2F)CC1,0,0,0,82,0,0
CC(=O)Nc1nc(CCC(C)C)cc2c1c(=O)oc1ccccc12,0,0,0,0,0,0
c1ccc(-c2nnc(CSc3nncs3)o2)cc1,0,0,0,0,0,0
COc1ccccc1N1CCN(c2nc3ccccn3c(=O)c2C=O)CC1,0,0,0,71,0,0
NC(=O)c1ccc([N+](=O)[O-])cc1SCc1ccccc1,0,0,0,0,0,0
CCCn1cnc2c(c1=O)c1nc3ccccc3nc1n2CCC1=CCCCC1,0,58,0,84,0,0
Cc1nc2ccccc2c2c1C(=O)N(C1CCCCCCC1)C2=O,0,0,0,0,0,0
O=C(COc1cccc(Oc2ccccc2)c1)Nc1ncccn1,0,0,0,0,0,0
CCN(CC)C(=O)C(=O)N/N=C/c1ccc(Br)cc1,0,0,0,0,0,0
N#Cc1ccc(CSc2nnc(Cc3cccs3)n2Cc2ccco2)cc1,0,65.5,0,92.8,0,0
CCOC(=O)C1CCCN(C(=O)C2CCN(S(=O)(=O)c3cccs3)CC2)C1 (centres undefined),0,64.0,0,75.1,0,0
CCOC(=O)C(C)Oc1ccc(C2NC(=O)NC(C)=C2C(C)=O)cc1Br (centres undefined),0,72.4,0,0,0,0
COc1ccc(N2CCC(CNC(=O)Nc3cccc(OC)c3)C2)cc1 (centres undefined),0,75.9,0,0,0,0
O=C(COC(=O)Cn1cnc2ccccc2c1=O)Nc1ccccc1Sc1ccc(Cl)cc1,-,-,0,-,-,0
O=C(c1ccco1)N1CCN(Cc2cccc(F)c2)CC1,0,0,0,0,0,0
O=C(O)C1CCCCN1S(=O)(=O)c1ccc2ccccc2c1 (centres undefined),0,0,0,0,0,0
N#C/C(=C/c1ccc(N2CCCCC2)o1)c1cccc(F)c1,0,0,0,0,0,0
SMILES,CYP2C19 activ,CYP2C9 inhib,CD11b adhes enh,CYP2C19 inh,CYP2C9 act,Mac1 fbg inh
COc1ccc(CCNC(=O)c2cc(-c3cc(C)ccc3O)n[nH]2)cc1OC,0,80,0,0,0,0
NC1=NC(c2cccc(O)c2)n2c(nc3ccccc32)N1 (centres undefined),0,0,0,0,0,0
Cc1ccc(S(=O)(=O)n2ccc(-c3cccc(OCc4c(F)cccc4Cl)c3)n2)cc1,0,68,-,0,0,-
CCOC(=O)c1ccccc1NC(=O)CSc1ncc(C(=O)OCC)c(N)n1,0,88,0,0,0,0
O=C(c1c(F)cccc1F)N1CCN(c2ncccn2)CC1,0,65.3,0,0,0,0
CN1/C(=C\C=Nc2cc(S(=O)(=O)N3CCOCC3)ccc2N2CCOCC2)C(C)(C)c2ccccc21,-,-,0,-,-,0
O=C1CC(c2ccc(F)cc2)CC(O)=C1C=NCCN1CCN(C(=O)Nc2ccccc2)CC1 (centres undefined),0,54,0,77,0,0
O=C(CSc1nnc(-c2ccc(S(=O)(=O)N3CCCC3)cc2)o1)NCc1ccco1,0,77,0,63,0,0
CN1C(=O)C2(NCCc3c2[nH]c2ccccc32)c2ccccc21 (centres undefined),0,0,0,81.3,0,-
Cc1ccc(CN(c2ccc(C(=O)NCc3ccccn3)cc2)S(C)(=O)=O)cc1,0,0,0,0,0,0
CN(CC(=O)Nc1cccc2ccccc12)c1ccc(S(=O)(=O)N2CCOCC2)cn1,0,0,0,0,0,0
COc1ccc(/C=N/n2cnnc2SCc2ccc(OC)cc2)cc1,0,0,0,0,0,0
Cc1ccc(N(C(=O)Cn2nnc(-c3cccs3)n2)C(C(=O)NC2CCCC2)c2ccncc2)cc1 (centres undefined),0,54,-,0,0,-
